Data reported in PubChem BioAssay AID504766 (The Scripps Research Institute Molecular Screening Center, 2011).
Hit rate of the full screen: of about 340,000 compounds, about 3,400 (1%) were called active.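 How the source made its calls: active means inhibition above the mean over all tested compounds plus 3 SD (cut at about 4.2% in these data); inactive means the rest.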 Many of the other results were omitted from the sample, so actives are more common in it than they were.

Target: Nuclear receptor subfamily 0 group B member 1 (Homo sapiens) (UniProt P51843)
Assay: DAX1 (NR0B1) inhibitors, primary screen, cell-based, HEK293, Gal4-DAX1, luciferase luminescence (AID 504766);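 further: 0% = DAX1-transfected cells with DMSO and 100% = empty-vector control cells with DMSO; inhibition shows as a rise in luminescence from relieved DAX1 repression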
Settings: HEK293 Gal4-DAX1 luciferase reporter, at 6.75 µM, stronger effect = higher value

Chain of Nuclear receptor subfamily 0 group B member 1 (Homo sapiens) (P51843 207-470 limits assumed): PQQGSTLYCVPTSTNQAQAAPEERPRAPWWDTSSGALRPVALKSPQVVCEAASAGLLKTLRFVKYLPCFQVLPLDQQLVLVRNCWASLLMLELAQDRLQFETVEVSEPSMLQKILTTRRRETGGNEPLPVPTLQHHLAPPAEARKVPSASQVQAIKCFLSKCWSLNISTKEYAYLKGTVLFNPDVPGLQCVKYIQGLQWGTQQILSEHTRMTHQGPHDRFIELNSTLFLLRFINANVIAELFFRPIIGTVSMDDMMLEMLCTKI

Row | Structure (SMILES) | inhibition
1 | COc1ccc(-c2nn(CCC#N)cc2C(=O)O)cc1 | 0.78% (inactive)
2 | CN(C)c1nc(N(C)C)nc(N(C#N)CCCl)n1 | -0.78% (inactive)
3 | Cc1cccc(NC(=O)N2CC3CC(C2)c2cccc(=O)n2C3)c1 (stereo not given) | -0.11% (inactive)
4 | O=C(c1ccccc1[N+](=O)[O-])N1CCC2(CC1)OCCO2 | 5.98% (active)
5 | Cc1ccc(OC(=O)N(C)C[C@@H]2OCc3cnnn3CCCC(=O)N([C@H](C)CO)C[C@@H]2C)cc1 | 1.2% (inactive)
6 | COC(=O)C1=C(c2cccc(OCc3ccccc3)c2)C[C@@H]2CC[C@H]1N2C(=O)NCc1ccc(Br)cc1 | -1.05% (inactive)
7 | O=C(c1cc(S(=O)(=O)N2CCOCC2)ccc1F)N1CCC2(CC1)OCCO2 | 0.34% (inactive)
8 | Fc1ccc(C2N3CCCN23)cc1 (stereo not given) | 6.8% (active)
9 | O=C(c1cc(-c2ccncc2)nc2ccccc12)N1CCC2(CC1)OCCO2 | 1.03% (inactive)
10 | CCC(C)n1c(O)c(/C=N/Nc2nc3c(c(=O)n(C)c(=O)n3C)n2C)c(=O)[nH]c1=S (stereo not given) | 4.71% (active)
11 | CNCC(O)c1cc(F)c(OCc2ccccc2)c(OCc2ccccc2)c1F (stereo not given) | -0.1% (inactive)
12 | O=C(CCC(=O)N1C[C@H]2C[C@@H](C1)c1cccc(=O)n1C2)NCc1ccccc1C(F)(F)F | 0.36% (inactive)
13 | COc1cc2nc(N3CCN(C(=O)[C@@H]4CCCO4)CC3)nc(N)c2cc1OC | -1.49% (inactive)
14 | COC(=O)C1=C(c2ccc3ccccc3c2)C[C@@H]2CC[C@H]1N2C(=O)NCCO | -0.02% (inactive)
15 | O=C(N/N=C/c1c(O)n(Cc2ccccc2)c(=O)[nH]c1=O)c1ccccc1 | 0.57% (inactive)
16 | C[C@]12CC[C@H](O)CC1=C([N+](=O)[O-])CC1C2CC[C@@]2(C)C1CC[C@@H]2O (stereo not given in full) | 0.51% (inactive)
17 | CC(=CCOc1ccc2ccc(=O)oc2c1)C1=CC(=O)C(C)(C)O1 | -1.41% (inactive)
18 | CC/C(=N\NC(=O)c1ccccc1O)c1c(O)n(Cc2ccccc2)c(=O)[nH]c1=O | 4.6% (active)
19 | C=Cn1ccnc1P(=S)(c1cc(N(CC)CC)ns1)c1nccn1C=C | 0.78% (inactive)
20 | CN(C)CC1CCCCC1OC(=O)c1ccc(Cl)c(Cl)c1 (stereo not given) | 1.17% (inactive)
21 | CC(C(=O)Nc1ccc(Cl)cc1Cl)N1CC=C(c2ccccc2)CC1 (stereo not given) | 0.95% (inactive)
22 | CC1C(=O)OC2CCN3CC=C(COC(=O)C(C)(O)C1(C)O)C23 (stereo not given) | 6.45% (active)
23 | COC(=O)C1=C(c2ccc(F)cc2F)C[C@@H]2CC[C@H]1N2C(=O)NC1CC1 | 1.3% (inactive)
24 | CC(=O)OC1C2(CC3N4C(=O)C5(CO)SSC4(CC31O)C(=O)N5C)OC(C)C(C)(C)C2=O (stereo not given) | -6.61% (inactive)
25 | Cc1nc2ccccn2c1P(=S)(N1CCCCC1)N1CCCCC1 | -0.88% (inactive)
26 | O=C(NCC1=C(c2ccc3ccccc3c2)C[C@@H]2CC[C@H]1N2Cc1ccco1)c1cccs1 | 0.9% (inactive)
27 | CCC(=NCc1ccco1)c1c(O)n(Cc2ccccc2)c(=O)[nH]c1=O | -0.6% (inactive)
28 | O=C1NC(=O)C(CCOc2ccccc2)(CCc2ccccc2)C(=O)N1 | -0.23% (inactive)
29 | N=c1ccccn1Cc1ccccc1 | 4.71% (active)
30 | CN1CCc2cc3c(cc2[C@H]1[C@@H]1OC(=O)c2c1ccc1c2OCO1)OCO3 | 1.17% (inactive)
